# Measurements reported in PubChem BioAssay AID463173 (ICCB-Longwood Screening Facility, Harvard Medical School, 2010).
# In all, about 52,000 compounds went through this assay and about 4,300 (8.3%) were called active. This is one part of a sample in which actives are shown more often than they occur. Rule as the data show it: active = survival mostly below about 52% (no sharp cut-off); inactive = mostly above about 56%.
# System: DeltatarO mutant
# Assay: growth inhibition of S. aureus wild type versus tarO mutant, primary screen, teichoic acid synthesis inhibitors, RN4220, OD600 (AID 463173)
# Conditions: OD600, 18 h, hits give low values, screened at 18.75 µg/mL (by protocol)
row,SMILES,survival
1,CCc1cccc(NC(=O)Cn2c(=O)n3nc(-c4cccc(F)c4)nc3c3ccccc32)c1,52% (active)
2,COc1ccccc1NC(=O)C1=C(C)Nc2nc3ccccc3n2C1c1ccccc1Cl (configuration not stated),62% (inactive)
3,Cc1c(C(=O)Nc2ccc(Br)cc2F)oc2ccc(S(=O)(=O)N3CCC4(CC3)OCCO4)cc12,81% (inactive)
4,Cc1ccc(-c2nc3n(n2)C(c2ccccc2Cl)C=C(c2ccc(Cl)cc2)N3)cc1 (configuration not stated),95% (inactive)
5,CCc1ccc(NC(=O)c2oc3c(c2C)-c2[nH]ncc2CC3)cc1,48% (inactive)
6,CCOc1ccc(N2CC(NC(=O)c3ccc(S(=O)(=O)N4CCOCC4)cc3)CC2=O)cc1 (configuration not stated),47% (active)
7,CCOc1ccc(Nc2c(S(=O)(=O)c3ccc(Cl)cc3)cnc3ccc(OCC)cc23)cc1,66% (inactive)
8,CCOc1ccc(-c2nc(-c3ccccc3)c(-c3ccccc3)[nH]2)cc1OCC,142% (inactive)
9,COc1ccc(CNC(=O)c2cc3c(-c4ccccc4F)nn(C)c3s2)cc1,61% (inactive)
10,Cc1ccc(CNC(=O)NCc2noc3ccc(C)cc23)cc1,47% (inactive)
11,CCOC(=O)c1ccc(NC(=O)C2Cc3ccccc3CN2S(=O)(=O)c2ccc(Cl)cc2)cc1 (configuration not stated),53% (inactive)
12,Cc1ccc(Cl)cc1N1CCN(C(=O)c2c(C)oc3ncnc(N4CCCCC4)c23)CC1,-4% (active)
13,Cc1ccc(C(=O)N/C(=C/c2ccccc2)C(=O)NCc2ccco2)cc1,95% (inactive)
14,COC(=O)CC1=C(C(=O)OC)C(c2ccc(C(=O)OC)cc2)C(C#N)=C(N)O1 (configuration not stated),77% (inactive)
15,O=C(CCS(=O)(=O)c1cccc2nonc12)Nc1cccc(F)c1,67% (inactive)
16,Cc1ccc2nc(SCc3nc(-c4ccc(Cl)cc4)no3)[nH]c2c1,28% (active)
17,CCc1c(C)sc2c1CCN(C(=O)Nc1cc(C)cc(C)c1)C2c1ccccc1 (configuration not stated),55% (inactive)
18,Cc1cccc(N2CCN(C(=O)C3CCCN(S(=O)(=O)c4ccc5c(c4)oc(=O)n5C)C3)CC2)c1C (configuration not stated),84% (inactive)
19,COc1cc2c(C(=O)N3CCN(c4ccc(F)cc4)CC3)cn(CC(C)C)c(=O)c2cc1OC,56% (inactive)
20,Cc1cc(C)cc(N2CCn3c2nc2c3c(=O)n(CCc3ccccc3)c(=O)n2C)c1,89% (inactive)
21,O=C(Cc1ccc(Cl)cc1)Nc1ccc2nn(-c3ccccc3)nc2c1,81% (inactive)
22,CCC1CCCCN1Cc1cn2c(-c3ccc(Br)cc3)nnc2s1 (configuration not stated),80% (inactive)
23,COc1ccc(N2CC(NC(=O)c3ccc(S(=O)(=O)N4CCCC4)cc3)CC2=O)cc1 (configuration not stated),112% (inactive)

row,SMILES,survival
1,CCOc1ccccc1NC(=O)C(CC)n1c(C(=O)OC)cc2occc21 (configuration not stated),-4% (active)
2,CSc1nnc(NC(=O)c2cc(=O)c3cc(C)c(C)cc3o2)s1,52% (inactive)
3,Cc1ccc(S(=O)(=O)NCCSc2nnnn2-c2ccccc2)cc1,71% (inactive)
4,CCc1ccccc1NC(=O)CSc1nccn1C,89% (inactive)
5,CCOc1ccc(CN(C(=O)c2cc(=O)c3cc(C)cc(C)c3o2)C2CCS(=O)(=O)C2)cc1 (configuration not stated),56% (inactive)
6,O=C(NC1CCCCC1)N(Cc1ccccc1)Cc1cc2cc3c(cc2[nH]c1=O)OCCO3,52% (inactive)
7,CCN(CC)CCCNC(=O)c1sc2nc3n(c(=O)c2c1C)CCCCC3,111% (inactive)
8,COc1ccccc1N1CCN(C(=O)c2ccc3c(c2)N(Cc2cc(C)ccc2C)C(=O)c2ccccc2S3(=O)=O)CC1,74% (inactive)
9,COc1ccc(Cn2c(C(=O)O)c(CNCCc3ccccc3Cl)c3ccc(C)cc32)cc1,80% (inactive)
10,Cc1c(C(=O)NCCc2ccccc2)cccc1-n1cnc2cccnc21,75% (inactive)
11,Cc1ccc(-n2c(=O)[nH]c3sc4c(c3c2=O)CCCC4)cc1,133% (inactive)
12,O=c1c(N2CCc3ccccc3C2)csc2ccc(Br)cc12,78% (inactive)
13,O=S(=O)(c1ccc(Br)cc1)c1nc(-c2ccco2)oc1SCc1ccccc1F,44% (active)
14,O=C(Nc1ccc(F)cc1)c1ccc(Cn2nc(N3CCN(c4ccccc4)CC3)ccc2=O)o1,82% (inactive)
15,Cc1cc(C)cc(NC(=O)C(C)N2Cc3ccccc3C2=O)c1 (configuration not stated),91% (inactive)
16,COc1ccc(NC(=O)CCc2c(C)nc3cc(-c4cccc(F)c4)nn3c2C)cc1Cl,129% (inactive)
17,Cc1cccc(OCC(=O)N2CCC(c3nc4ccccc4o3)CC2)c1C,81% (inactive)
18,Cc1ccc2c(CC(=O)Nc3ccc(S(=O)(=O)N4CCC(C)CC4)cc3)coc2c1,59% (inactive)
19,COc1ccccc1C(=O)n1nc(-c2ccco2)nc1NCc1ccc(Cl)cc1,54% (inactive)
20,CCCCn1c(=N)n(CCOc2ccccc2OC)c2ccccc21,56% (inactive)
21,COc1cc(NC(=O)CSc2nc3nc(C)c(Cc4ccccc4Cl)c(C)n3n2)cc(OC)c1,73% (inactive)
22,COc1ccccc1C(=O)N(c1ccc(C)cc1)S(=O)(=O)c1ccc(Cl)cc1,74% (inactive)
23,CCCC(=O)N1CC(=O)Nc2ccc(Cl)cc2C1c1ccccc1 (configuration not stated),69% (inactive)

row,SMILES,survival
1,O=C(NCc1cccc(F)c1)c1ccc(-n2cnc3cccnc32)cc1,97% (inactive)
2,CCc1ccc(S(=O)(=O)c2nnn3c2nc(N2CCCC(C)C2)c2cc(Cl)ccc23)cc1 (configuration not stated),63% (inactive)
3,CCC1CCCCN1C(=O)Cn1c(=O)n(CC2CCC(C(=O)NC)CC2)c(=O)c2sccc21 (configuration not stated),102% (inactive)
4,COC(=O)c1ccccc1NC(=O)Cn1c(=O)n(-c2cccc(OC)c2)c(=O)c2c(C)c(C(=O)N(C)C)sc21,117% (inactive)
5,CCc1nnc(NC(=O)c2nc(SCc3cccc(C)c3)ncc2Cl)s1,5% (active)
6,COc1ccc(NC(=O)c2oc3ccccc3c2NC(=O)Cc2coc3cc(C)ccc23)cc1,70% (inactive)
7,O=C(NC1CCCC1)c1ccc2c(c1)N(Cc1ccc(F)cc1)C(=O)c1ccccc1S2,81% (inactive)
8,Cc1ccc(-n2nc(CO)c(C(=O)NCCc3ccccc3)n2)cc1C,111% (inactive)
9,CC(=O)Nc1nc(-c2cccs2)nc2c1c(=O)oc1ccccc12,92% (inactive)
10,CCCN(C(=O)c1cn(CC(C)C)c(=O)c2cc(OC)c(OC)cc12)c1cccc(C)c1,152% (inactive)
11,Cc1c(C(=O)N2CCC(C)CC2)c(S(=O)(=O)NCc2ccc(Cl)cc2)c(C)n1C,128% (inactive)
12,CC1CCc2c(sc3nnn(Cc4ccccc4Cl)c(=O)c23)C1 (configuration not stated),13% (active)
13,Cc1cc(=O)c2cc(C(=O)Nc3ccccc3C)ccc2[nH]1,84% (inactive)
14,COc1ccc2c(c1)cc1c(=O)n(CC(=O)NC3CCCCC3)nc(C)n12,70% (inactive)
15,Cc1oc2cc3oc(=O)c(CCC(=O)NCCc4ccccc4F)c(C)c3cc2c1C,94% (inactive)
16,Nc1c(-c2nc(-c3ccc(Cl)cc3)no2)nnn1-c1ccc(C(F)(F)F)c(Cl)c1,75% (inactive)
17,CN(CC(=O)Nc1ccc(F)cc1F)S(=O)(=O)c1cccc2nsnc12,92% (inactive)
18,O=C(O)Cn1ccc(=O)[nH]c1=O,96% (inactive)
19,COc1ccc(-c2noc(CNC(=O)c3ccco3)n2)cc1,87% (inactive)
20,CC1CCCN(S(=O)(=O)c2ccc(N3CCCCS3(=O)=O)cc2)C1 (configuration not stated),74% (inactive)
21,CCCc1cc(N2CCN(c3cc(Cl)ccc3C)CC2)n2cnnc2n1,30% (active)
22,CC1=C(C(=O)Nc2ccc(Cl)cc2)C(c2cccs2)n2nc(SCc3cccc(C)c3)nc2N1 (configuration not stated),88% (inactive)
23,COc1cccc(NC(=O)Cn2c(=O)n(CC(=O)NCCc3ccccc3)c(=O)c3sccc32)c1,45% (active)

row,SMILES,survival
1,CCOc1ccc(C2C(C(=O)Nc3ccccc3)=C(C)Nc3nc(SCc4cc(C)ccc4C)nn32)cc1 (configuration not stated),123% (inactive)
2,Cc1ccc(CCNc2nc3ccccc3c3nc(-c4ccccc4)nn23)cc1,44% (active)
3,COc1cc(OC)c(OC)cc1CN1CCN(S(=O)(=O)c2ccc(NC(C)=O)cc2)CC1,79% (inactive)
4,O=C(Cc1ccccc1)Nc1sc2c(c1C(=O)Nc1ccccc1Cl)CCCC2,31% (active)
5,COc1ccc(Br)cc1C(=O)Nc1ccc(-c2nc3cc(Cl)ccc3o2)cc1,43% (active)
6,N#Cc1cc2nc3c(nc2cc1C#N)-c1cccc2cccc-3c12,85% (inactive)
7,COc1ccc(-c2noc(=O)n2Cc2ccccc2)cc1,75% (inactive)
8,O=C(CN1C(=O)COc2ccc(S(=O)(=O)Nc3ccccc3)cc21)NCc1ccccc1Cl,102% (inactive)
9,CCOC(=O)C1CCN(C(=O)c2c(C)nn(-c3ccc(F)cc3)c2-n2cccc2)CC1,66% (inactive)
10,CCOc1ccc(NC(=O)c2cnc3sc(N4CCOCC4)nn3c2=O)cc1,97% (inactive)
11,Cc1csc2nc(-c3cccc(NS(C)(=O)=O)c3)cn12,88% (inactive)
12,CCOC(=O)c1ccc(N2C(=O)c3n[nH]c(-c4cccs4)c3C2c2ccc(CC)cc2)cc1 (configuration not stated),99% (inactive)
13,Cc1ccc(C)c(NC(=O)c2ccc(=O)n(Cc3ccc(F)cc3)c2)c1,94% (inactive)
14,CCCCc1c(C)nc2c(-c3ccc(Cl)cc3)c(C)[nH]n2c1=O,-2% (active)
15,CC(=O)c1cccc(NC(=O)C(CC(C)C)NS(=O)(=O)c2ccc3c(c2)CCN3C(C)=O)c1 (configuration not stated),115% (inactive)
16,CCOc1ccc(S(=O)(=O)Nc2cccc(-c3ccc(N4CCC(C)CC4)nn3)c2)cc1,86% (inactive)
17,COc1ccc(NS(=O)(=O)c2c(C)nc3scc(C)n3c2=O)cc1,90% (inactive)
18,CC(=O)Nc1ccccc1-c1nc2ccccc2n(CC(=O)Nc2ccc(C)c(Cl)c2)c1=O,101% (inactive)
19,CCOC(=O)CSc1nc2sc3c(c2c(=O)n1-c1ccccc1)CC(C(C)C)OC3 (configuration not stated),96% (inactive)
20,CCc1ccc(Nc2nc(N)nc(CSc3nc4ccccc4s3)n2)cc1,21% (active)
21,CCCCSc1ncnc2c1sc1nc(N3CCOCC3)c3c(c12)CCCC3,77% (inactive)
22,CCN1CCN(C(=O)c2ccc3c(c2)N(Cc2ccccc2)C(=O)c2ccccc2S3(=O)=O)CC1,129% (inactive)
23,Cc1ccc(CSc2nnc3[nH]c(=O)cc(C)n23)cc1,71% (inactive)
